# Assay results published in PubChem BioAssay (EPA / NIEHS).
# Inconclusive results are not listed. Calls of active or inactive are those of the source. The calls were made as follows, unless noted: active = hit-call score of the fitted dose curve at least 0.9, where 1 is the maximum; inconclusive = response in the unintended direction; inactive = score below 0.9.
# Key:
# [1] = CEETOX_H295R_ESTRADIOL_noMTC: CeeTox H295R High-throughput Steroidogenesis Assay for Estradiol, maximum tolerated concentration (MTC) filtered results only (AID 2283919; active = hit-call score of the fitted dose curve at least 0.9, where 1 is the maximum; inactive = score below 0.9); conditions: actives raise or lower the signal
# In short: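 H295R human adrenal cells pre-stimulated 48 h with 10 uM forskolin, then exposed 48 h to chemical (0.1% DMSO final). Estradiol in medium measured by HPLC-MS/MS after MTBE extraction and dansyl derivatization; bidirectional fit versus DMSO, concentrations not MTT-filtered.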
# [2] = CEETOX_H295R_PROG_noMTC: CeeTox H295R High-throughput Steroidogenesis Assay for Progesterone (PROG), maximum tolerated concentration (MTC) filtered results only (AID 2283920; active = hit-call score of the fitted dose curve at least 0.9, where 1 is the maximum; inactive = score below 0.9); conditions: actives raise or lower the signal
# In short: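 H295R cells, prestimulated 48 h with 10 uM forskolin, exposed 48 h to chemical in 0.1% DMSO. Medium progesterone quantified by MTBE extraction and HPLC-MS/MS; bidirectional fit versus DMSO, concentrations not MTT-filtered.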
# [3] = CEETOX_H295R_ESTRONE_noMTC: CeeTox H295R High-throughput Steroidogenesis Assay for Estrone, maximum tolerated concentration (MTC) filtered results only (AID 2283921; active = hit-call score of the fitted dose curve at least 0.9, where 1 is the maximum; inactive = score below 0.9); conditions: actives raise or lower the signal
# In short: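 H295R cells prestimulated 48 h with 10 uM forskolin, then exposed 48 h to chemical in 0.1% DMSO; medium estrone measured by HPLC-MS/MS after MTBE extraction and dansyl derivatization, fitted bidirectionally versus DMSO without MTT-based MTC filtering.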
# [4] = CEETOX_H295R_TESTO_noMTC: CeeTox H295R High-throughput Steroidogenesis Assay for Testosterone (TESTO), maximum tolerated concentration (MTC) filtered results only (AID 2283924; active = hit-call score of the fitted dose curve at least 0.9, where 1 is the maximum; inactive = score below 0.9); conditions: actives raise or lower the signal
# In short: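 H295R cells prestimulated 48 h with 10 uM forskolin, then exposed 48 h to chemicals in 0.1% DMSO final. Testosterone in medium quantified by MTBE extraction and HPLC-MS/MS; bidirectional fit versus DMSO, concentrations […] filtered by MTT-based maximum tolerated concentration.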
# PGR (gene 5241) [5] = target: PGR (gene 5241) (UniProt P06401); experiment: TOX21_PR_BLA_Followup_Agonist_ratio: Tox21 HEK293 Progesterone Receptor (PR) Agonism Beta-lactamase Follow-Up Assay, Ratio (AID 2283933)
# In short: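 PR-UAS-bla HEK293T cells (GAL4-UAS beta-lactamase reporter) in medium with 2% charcoal-stripped FBS received compounds after 6 hr at 37C, then incubated 16 hr. LiveBLAzer FRET substrate added, 2 hr room temperature; cleaved/uncleaved (ch2/ch1) ratio fitted upward versus DMSO.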
# PGR (gene 5241) [6] = target: PGR (gene 5241) (UniProt P06401); experiment: TOX21_PR_LUC_Followup_Agonist: Tox21 HEK293 Progesterone Receptor (PR) Agonism Luciferase Follow-Up Assay (AID 2283937; active = hit-call score of the fitted dose curve at least 0.9, where 1 is the maximum; inactive = score below 0.9)
# In short: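 HEK293-PR-A-luc cells, pre-cultured 5 days in medium with 10% charcoal-stripped FBS, were seeded at 3,000 cells/well, rested 5 h at 37C, then exposed to compounds 16 h at 37C; luciferase read by ONE-Glo luminescence after 30 min.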
# [7] = TOX21_PR_LUC_Followup_Antagonist_viability: Viability Assessment in the Tox21 HEK293 Progesterone Receptor (PR) Antagonism Luciferase Follow-Up Assay (AID 2283940)
# In short: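 HEK293-PR-A-luc cells, precultured 5 days in assay medium with 10% charcoal-stripped FBS, were seeded at 3,000 cells/well, treated with compounds in DMSO for 16 h at 37C, and viability was read as cellular ATP by CellTiter-Glo luminescence.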
# [8] = target: Thyroid hormone receptor alpha (Rattus norvegicus) + Thyroid hormone receptor beta (Rattus norvegicus) (UniProt P18113+P63059); experiment: TOX21_TR_LUC_GH3_Antagonist_Followup: Tox21 GH3 Thyroid Hormone Receptor Antagonism Luciferase Follow-Up Assay (AID 2283942)
# In short: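 Antagonist mode: GH3 cells seeded 1,500/well, compounds at 15 concentrations (92 uM to 5nM final) plus T3 at 1.0 nM final, 24 h at 37C. Luciferase read with ONE-Glo after 30 min at room temperature.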
# THRA (gene 7067) = THRA (gene 7067) (UniProt P10827); experiment: TOX21_TRA_COA_Antagonist_Followup_ratio: Tox21 Thyroid Hormone Receptor alpha Antagonism through Coactivator Recruitment Follow-Up Assay, Ratio (AID 2283953)
# In short: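 This follow-up to the GH3 luciferase screen checks specificity in a cell-free format. It measures SRC-2 coactivator peptide binding to TRα LBD by TR-FRET and scores loss of ratio signal relative to DMSO.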
# THRB (gene 7068) [9] = target: THRB (gene 7068) (UniProt P10828); experiment: TOX21_TRB_BLA_Antagonist_Followup_ratio: Tox21 Thyroid Hormone Receptor beta Antagonism Beta-lactamase (BLA) Follow-Up Assay, Ratio (AID 2283958)
# In short: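 GAL4-DBD/human TRβ-LBD fusion in GeneBLAzer UAS-bla HEK293T cells, 3,000 cells/well in phenol red-free DMEM with 2% charcoal-stripped FBS; compounds at 11 concentrations in triplicate, 18 h at 37C. CCF4-AM substrate 2 h, 460:530 nm ratio relative to DMSO.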
# [10] = TOX21_TRB_BLA_Antagonist_Followup_viability: Viability Assessment in the Tox21 Thyroid Hormone Receptor beta Antagonism Beta-lactamase (BLA) Follow-Up Assay (AID 2283961)
# In short: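 HEK293T cells with GAL4-human TRβ LBD and UAS-bla reporter, 3,000 cells/well in 2% charcoal-stripped FBS medium; 11-point concentrations in triplicate, 18 h at 37C. Viability from ATP by CellTiter-Glo luminescence, 30 min RT, same plates.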
# THRB (gene 7068) [11] = target: THRB (gene 7068) (UniProt P10828); experiment: TOX21_TRB_COA_Antagonist_Followup_ratio: Tox21 Thyroid Hormone Receptor beta Antagonism through Coactivator Recruitment Follow-Up Assay, Ratio (AID 2283967)
# In short: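 Cell-free TR-FRET: GST-TRb LBD (5.0 nM) with fluorescein-SRC-2 peptide (200 nM) and Tb anti-GST antibody (2 nM), 0.10% BSA. 520:495 nm emission ratio normalized to DMSO (0%) and T3 (100%).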
# [12] = target: Retinoic acid receptor RXR-alpha (Homo sapiens) (UniProt P19793); experiment: TOX21_TR_RXR_BLA_Antagonist_Followup_ratio: Tox21 Thyroid Hormone Receptor beta Retinoid X Receptor alpha (RXRa) Antagonism Beta-lactamase (BLA) Follow-Up Assay, Ratio (AID 2283972)
# In short: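 RXRa-UAS-bla HEK293T cells, 2,500/well in phenol red-free DMEM with 2% charcoal-stripped FBS, 5 h attachment, then compounds (11 concentrations, triplicate) for 16 h at 37C; FRET-B/GCCF4-AM substrate 2 h RT; 460:530 nm ratio, loss of signal vs DMSO.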
# Sequence of THRB (gene 7068) (P10828 whole entry, looked up, the tested form may be a part): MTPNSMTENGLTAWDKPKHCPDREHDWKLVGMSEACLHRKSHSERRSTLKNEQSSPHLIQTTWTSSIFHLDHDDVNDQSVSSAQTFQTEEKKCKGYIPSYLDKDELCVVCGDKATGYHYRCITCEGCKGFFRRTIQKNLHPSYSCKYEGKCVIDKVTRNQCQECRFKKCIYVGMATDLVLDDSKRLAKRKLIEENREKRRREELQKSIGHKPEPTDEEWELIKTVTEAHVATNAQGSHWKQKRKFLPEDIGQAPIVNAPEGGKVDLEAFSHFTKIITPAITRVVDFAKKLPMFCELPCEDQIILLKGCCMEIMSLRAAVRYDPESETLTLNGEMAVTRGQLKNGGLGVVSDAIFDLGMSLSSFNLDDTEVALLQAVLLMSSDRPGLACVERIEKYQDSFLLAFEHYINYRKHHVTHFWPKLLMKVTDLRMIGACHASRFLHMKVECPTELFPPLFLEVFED
# Sequence of PGR (gene 5241) (P06401 whole entry, looked up, the tested form may be a part): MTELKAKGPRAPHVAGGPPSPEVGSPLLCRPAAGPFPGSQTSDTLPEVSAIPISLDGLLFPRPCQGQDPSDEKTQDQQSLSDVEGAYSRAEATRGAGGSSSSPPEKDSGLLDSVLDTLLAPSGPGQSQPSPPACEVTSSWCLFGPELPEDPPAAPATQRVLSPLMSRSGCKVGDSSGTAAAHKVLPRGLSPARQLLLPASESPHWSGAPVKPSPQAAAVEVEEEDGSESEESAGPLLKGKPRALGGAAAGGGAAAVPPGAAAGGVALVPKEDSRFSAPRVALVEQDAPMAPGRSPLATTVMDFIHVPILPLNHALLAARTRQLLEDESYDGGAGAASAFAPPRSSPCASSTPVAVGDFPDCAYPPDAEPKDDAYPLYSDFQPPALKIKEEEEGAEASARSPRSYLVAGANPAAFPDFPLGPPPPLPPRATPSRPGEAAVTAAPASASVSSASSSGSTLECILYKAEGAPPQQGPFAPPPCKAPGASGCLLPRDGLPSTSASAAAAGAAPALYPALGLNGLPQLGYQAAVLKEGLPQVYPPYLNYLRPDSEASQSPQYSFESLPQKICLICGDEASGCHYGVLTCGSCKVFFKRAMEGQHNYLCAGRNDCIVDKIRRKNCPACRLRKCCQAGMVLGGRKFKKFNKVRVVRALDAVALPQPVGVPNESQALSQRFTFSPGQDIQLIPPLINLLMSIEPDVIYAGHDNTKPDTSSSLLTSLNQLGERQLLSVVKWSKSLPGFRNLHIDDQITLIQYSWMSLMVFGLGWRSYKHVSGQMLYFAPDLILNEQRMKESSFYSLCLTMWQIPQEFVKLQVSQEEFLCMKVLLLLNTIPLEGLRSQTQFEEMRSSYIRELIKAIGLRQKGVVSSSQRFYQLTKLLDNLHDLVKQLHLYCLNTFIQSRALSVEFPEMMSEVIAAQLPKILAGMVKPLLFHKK
# Sequence of Retinoic acid receptor RXR-alpha (Homo sapiens) (P19793 whole entry, looked up): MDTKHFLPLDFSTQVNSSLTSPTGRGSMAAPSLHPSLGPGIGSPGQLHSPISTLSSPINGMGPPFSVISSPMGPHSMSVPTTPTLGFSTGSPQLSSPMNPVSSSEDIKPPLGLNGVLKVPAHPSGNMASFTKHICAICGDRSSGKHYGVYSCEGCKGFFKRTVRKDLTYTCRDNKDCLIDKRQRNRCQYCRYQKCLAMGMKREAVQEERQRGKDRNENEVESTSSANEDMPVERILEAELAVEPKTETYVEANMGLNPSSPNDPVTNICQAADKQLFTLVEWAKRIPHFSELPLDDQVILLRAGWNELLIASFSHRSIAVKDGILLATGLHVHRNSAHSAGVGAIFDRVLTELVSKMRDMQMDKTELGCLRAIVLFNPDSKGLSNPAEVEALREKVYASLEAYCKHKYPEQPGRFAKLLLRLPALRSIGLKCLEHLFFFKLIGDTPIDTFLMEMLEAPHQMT
# Sequence of THRA (gene 7067) (P10827 whole entry, looked up, the tested form may be a part): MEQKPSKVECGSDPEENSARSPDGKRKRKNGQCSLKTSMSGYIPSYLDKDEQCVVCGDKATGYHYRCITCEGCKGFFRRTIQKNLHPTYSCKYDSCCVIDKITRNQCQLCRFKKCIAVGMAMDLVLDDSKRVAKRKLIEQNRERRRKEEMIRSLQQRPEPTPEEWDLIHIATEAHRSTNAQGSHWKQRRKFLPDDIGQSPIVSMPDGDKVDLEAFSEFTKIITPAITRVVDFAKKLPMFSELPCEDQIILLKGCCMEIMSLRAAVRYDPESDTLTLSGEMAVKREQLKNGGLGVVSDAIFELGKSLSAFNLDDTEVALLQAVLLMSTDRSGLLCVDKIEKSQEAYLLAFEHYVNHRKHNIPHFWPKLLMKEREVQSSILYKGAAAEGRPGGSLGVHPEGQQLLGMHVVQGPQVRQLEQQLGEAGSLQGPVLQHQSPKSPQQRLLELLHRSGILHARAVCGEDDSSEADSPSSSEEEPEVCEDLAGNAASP
smiles,measurement,setting,value
COC(=O)c1c(C(F)F)nc(C(F)(F)F)c(C2=NCCS2)c1CC(C)C,outcome,[1],inactive
same,AC50,[2],13.8 µM (active)
same,outcome,[3],inactive
same,outcome,[4],inactive
CC1(C)CCC(=Cc2ccc(Cl)cc2)C1(O)Cn1cncn1 (centres undefined),outcome,PGR (gene 5241) [5],inactive
same,outcome,PGR (gene 5241) [6],inactive
same,outcome,[7],inactive
N#Cc1c[nH]cc1-c1cccc2c1OC(F)(F)O2,outcome,[7],inactive
CO/N=C(/C1=NOCCO1)c1ccccc1Oc1ncnc(Oc2ccccc2Cl)c1F,AC50,[8],16.5 µM (active)
same,outcome,THRA (gene 7067),inactive
same,AC50,THRB (gene 7068) [9],54.6 µM (active)
same,AC50,[10],38.3 µM (active)
same,outcome,THRB (gene 7068) [11],inactive
same,outcome,[12],inactive
